Screening results (PubChem BioAssay)
HIF-2a block – HIF-2a reporter inhibitors, primary screen, luminescence, 786-0 RCC cells | 360,000 compounds, 0.72% hits | 786-0 RCC cells HIF-2a reporter, luciferase luminescence, overnight | inhibition, % at 18.8 µM;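 active = inhibition of the luminescence signal of 40% or more relative to plate controls, in a single-dose primary screen at 18.75 µM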
TROY NFkB inh – inhibitors of TROY-driven NF-kB signaling, primary screen, Q293 LMP1-TROYcd cells, NF-kB luciferase, uHTS. Q293 LMP1-TROYcd NF-kB luciferase reporter, 4 h. inhibition, % at 10 µM. 360,000 compounds, 0.98% hits. AID 1347056, 2019;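 active = compounds whose plate-normalised and pattern-corrected inhibition of the luciferase reporter signal at the single screening dose is 50% or more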
CF NFkB inh – inhibitors of PAF-induced NF-kB signaling, primary screen, cell-based, GFP fluorescence, uHTS. AID 588850, 2011. 360,000 compounds, 0.86% hits. KKLEB NF-kB-GFP reporter, GFP fluorescence overnight. inhibition, % at 5 µM;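 active = at least 50% inhibition at 5 µM, scaled per plate between neutral and stimulator controls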;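 also: PAF is a Pseudomonas aeruginosa culture filtrate used as stimulus; plate controls were PAF-stimulated DMSO wells for no effect and unstimulated DMSO wells for full effect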
TWEAK-Fn14 inh – inhibitors of TWEAK-Fn14 signaling, primary screen, luciferase reporter cells, uHTS | TWEAK-stimulated Fn14 reporter cells, luciferase luminescence, 8 h | inhibition, % at 10 µM | 360,000 compounds, 2% hits | AID 1159606, 2016; in the data active = inhibition above about 50%
KKLEB tox – cytotoxicity in KKLEB CF airway cells, primary screen, cytotoxicity control for CF NF-kB inhibitor project, cell-based, uHTS, fluorescence assay plates; KKLEB CF airway cells viability, ATPlite luminescence, overnight; stronger effect = lower value; cells stimulated with P. aeruginosa culture filtrate; 360,000 compounds, 0.36% hits; activity change (cytotoxicity), % at 5 µM;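 active = corrected activity change at or below -50% at 5 µM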
Peg3 prom inh – Peg3 promoter-driven luciferase inhibitors, primary screen, cell-based, HeLa, luciferase luminescence; HeLa PEG-Prom luciferase reporter, overnight; inhibition, % at 20 µM; 360,000 compounds, 1.7% hits; AID 588405, 2011;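 active = inhibition of at least 50% at 20 µM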
CF NFkB conf – inhibitors of PAF-induced NF-kB signaling, retest, confirmation, cell-based, GFP fluorescence, single concentration. shares compounds with CF NFkB inh. KKLEB CF airway cells, overnight. inhibition, % at 5 µM. 1,300 compounds, 64% hits. AID 602472, 2012; in the data active = inhibition above about 40%;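 also: stimulus PAF is a Pseudomonas aeruginosa filtrate and not platelet activating factor; plate controls were DMSO wells with stimulus for no effect and unstimulated DMSO wells for full effect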
* hit, by the source's call; ! = not confirmed by another sample. Most compounds without a hit are left out; they make up all but 4% or so of the library.

How did O=C(NC(=S)Nc1ccc(CN2CCOCC2)cc1)c1ccc([N+](=O)[O-])cc1 do in these assays?
HIF-2a block: 15; TROY NFkB inh: 3; CF NFkB inh: -9; TWEAK-Fn14 inh: 5; KKLEB tox: 4; Peg3 prom inh: 12

Results for COc1ccc(S(=O)(=O)N2CCCCCC2)cc1C(=O)N1CCN(c2ccccc2C)CC1 ?
HIF-2a block: 16; TROY NFkB inh: 1; CF NFkB inh: 10; TWEAK-Fn14 inh: 8; KKLEB tox: -4; Peg3 prom inh: 13

What do the screens show for `O=C(Nc1ccc(Cl)c(Cl)c1)Nc1ccon1`?
HIF-2a block: -51; TROY NFkB inh: -3; CF NFkB inh: 54*; TWEAK-Fn14 inh: 30; KKLEB tox: -12; Peg3 prom inh: -42; CF NFkB conf: 40*

Results for CC(C)C[C@@H]1NC(=O)[C@H](Cc2ccccc2)N(C)C(=O)[C@H](C)NC(=O)c2ccccc2NC(=O)[C@H](Cc2ccc(O)cc2)N(C)C1=O ?
HIF-2a block: -8; TROY NFkB inh: -3; CF NFkB inh: 82*; TWEAK-Fn14 inh: 26; KKLEB tox: -24; Peg3 prom inh: 52*; CF NFkB conf: 94*

Results for CSC[C@H]1CN(CCc2ccccc2)C(=O)[C@@H]1CC(=O)Nc1ccccc1 ?
HIF-2a block: 6; TROY NFkB inh: 13; CF NFkB inh: -2; TWEAK-Fn14 inh: 2; KKLEB tox: -7; Peg3 prom inh: -4

How did O=C(CN1C(=O)NC2(CCCc3ccccc32)C1=O)c1ccc(F)c(F)c1 (configuration not stated) do in these assays?
HIF-2a block: 0; TROY NFkB inh: -3; CF NFkB inh: 56*; TWEAK-Fn14 inh: 12; KKLEB tox: -39; Peg3 prom inh: -7; CF NFkB conf: 11

How did Cc1c(CCNC=O)cc(C)c2c3c(oc12)CCCC3 do in these assays?
HIF-2a block: -272; TROY NFkB inh: -49; CF NFkB inh: 58*; TWEAK-Fn14 inh: -10; KKLEB tox: -12; Peg3 prom inh: -341; CF NFkB conf: 19

What do the screens show for `CCOC(=O)c1ccc(S(=O)(=O)N2CCN(C3CC(=O)N(c4ccc(OC)cc4)C3=O)CC2)cc1` (configuration not stated)?
HIF-2a block: 8; TROY NFkB inh: 0; CF NFkB inh: -5; TWEAK-Fn14 inh: 18; KKLEB tox: 8; Peg3 prom inh: 9

What do the screens show for `CC(c1ccccc1)N1C(=O)c2ccc(C(=O)Nc3ccc(Br)cc3C(=O)O)cc2C1=O` (configuration not stated)?
HIF-2a block: -3; TROY NFkB inh: 64*; CF NFkB inh: 60*; TWEAK-Fn14 inh: 10; KKLEB tox: -4; Peg3 prom inh: 10; CF NFkB conf: 44*

What do the screens show for `COc1ccccc1COCC(O)CNCCc1ccc(C(F)(F)F)cc1` (configuration not stated)?
HIF-2a block: 9; TROY NFkB inh: -6; CF NFkB inh: 1; TWEAK-Fn14 inh: 3; KKLEB tox: -18; Peg3 prom inh: -12

What do the screens show for `Cc1nnc(SCC(=O)N2CCC(c3noc4ccc(F)cc34)CC2)s1`?
HIF-2a block: 2; TROY NFkB inh: 40; CF NFkB inh: 64*; TWEAK-Fn14 inh: 68*; KKLEB tox: -14; Peg3 prom inh: 2; CF NFkB conf: 90*

How did Cc1ccc(C=C2C=C(c3ccccc3)OC2=O)cc1 do in these assays?
HIF-2a block: -236; TROY NFkB inh: -42; CF NFkB inh: 13; TWEAK-Fn14 inh: -20; KKLEB tox: -5; Peg3 prom inh: -195

What do the screens show for `NC(=S)N1OC[C@@H]2COc3ccc4ccccc4c3[C@@H]21`?
HIF-2a block: 11; TROY NFkB inh: 28; CF NFkB inh: 72*; TWEAK-Fn14 inh: 33; KKLEB tox: -36; Peg3 prom inh: -64; CF NFkB conf: 55*

How did COc1ccc(-n2nc(C(=O)NCC(=O)Nc3cc(OC)c(OC)c(OC)c3)c3ccccc3c2=O)cc1Cl do in these assays?
HIF-2a block: 6; TROY NFkB inh: 5; CF NFkB inh: 79*; TWEAK-Fn14 inh: 36; KKLEB tox: -20; Peg3 prom inh: 44; CF NFkB conf: 101*

What do the screens show for `C=CCNC(=O)c1ccc(NC(=O)C2=CSCCO2)cc1`?
HIF-2a block: -117; TROY NFkB inh: -7; CF NFkB inh: 7; TWEAK-Fn14 inh: 24; KKLEB tox: 1; Peg3 prom inh: -74

What do the screens show for `CCOC(=O)C(C)C(C)=O` (configuration not stated)?
HIF-2a block: 12; TROY NFkB inh: 6; CF NFkB inh: -4; TWEAK-Fn14 inh: 7; KKLEB tox: 9; Peg3 prom inh: 5

What do the screens show for `COc1ccc(-c2cc(C(F)(F)F)nc(S(=O)(=O)CCC(=O)N3CCOCC3)n2)cc1`?
HIF-2a block: -7; TROY NFkB inh: 49; CF NFkB inh: 79*; TWEAK-Fn14 inh: 75*; KKLEB tox: -36; Peg3 prom inh: 103*; CF NFkB conf: 47*

What do the screens show for `Cc1cccn2c(=O)c3cc(C(=O)N4c5ccccc5CC4C)n(C)c3nc12` (configuration not stated)?
HIF-2a block: 6; TROY NFkB inh: 24; CF NFkB inh: 28; TWEAK-Fn14 inh: 39; KKLEB tox: -12; Peg3 prom inh: 15

What do the screens show for `CCCC1O[C@@H]2C[C@H]3[C@@H]4CCC5=CC(=O)C=C[C@]5(C)[C@H]4[C@@H](O)C[C@]3(C)[C@]2(C(=O)CO)O1` (some centres not stated)?
HIF-2a block: 28; TROY NFkB inh: 30; CF NFkB inh: 90*; TWEAK-Fn14 inh: 1; KKLEB tox: 22; Peg3 prom inh: 4; CF NFkB conf: 23

How did CC1C/C(=C/c2cccs2)C(=O)/C(=C/c2cccs2)C1 (configuration not stated) do in these assays?
HIF-2a block: -77; TROY NFkB inh: 4; CF NFkB inh: -3; TWEAK-Fn14 inh: 11; KKLEB tox: -6; Peg3 prom inh: -22

What do the screens show for `O=C1c2cc([N+](=O)[O-])ccc2-c2cc(Cl)c(NC(=O)C(F)(F)F)cc21`?
HIF-2a block: -41; TROY NFkB inh: 5; CF NFkB inh: -44; TWEAK-Fn14 inh: -12; KKLEB tox: 18; Peg3 prom inh: -19

How did CC(C)(CNC(=O)CO/N=C1/C=C2CCC3C(C(O)C[C@@]4(C)C3CC[C@]4(O)C(=O)CO)[C@@]2(C)CC1)C(O)C(=O)O (some centres not stated) do in these assays?
HIF-2a block: 6; TROY NFkB inh: 13; CF NFkB inh: 70*; TWEAK-Fn14 inh: -35; KKLEB tox: 26; Peg3 prom inh: -15; CF NFkB conf: 15

What do the screens show for `Cn1ccc2c(N3c4ccccc4CCc4ccccc43)cc3c(c21)C1CCC3O1` (configuration not stated)?
HIF-2a block: 7; TROY NFkB inh: -16; CF NFkB inh: 85*; TWEAK-Fn14 inh: -4; KKLEB tox: -17; Peg3 prom inh: -18; CF NFkB conf: 15
